High-throughput results from PubChem BioAssay.
UGM FP inh – Mtb UDP-galactopyranose mutase inhibition; P9WIQ1; inhibition, % at 10 µM; 0.06% of 320,000 active; purified UGM, fluorescence polarization probe displacement; in the data active = inhibition above about 10%, passing the limit was not always enough
Target sequence (P9WIQ1 whole entry, looked up): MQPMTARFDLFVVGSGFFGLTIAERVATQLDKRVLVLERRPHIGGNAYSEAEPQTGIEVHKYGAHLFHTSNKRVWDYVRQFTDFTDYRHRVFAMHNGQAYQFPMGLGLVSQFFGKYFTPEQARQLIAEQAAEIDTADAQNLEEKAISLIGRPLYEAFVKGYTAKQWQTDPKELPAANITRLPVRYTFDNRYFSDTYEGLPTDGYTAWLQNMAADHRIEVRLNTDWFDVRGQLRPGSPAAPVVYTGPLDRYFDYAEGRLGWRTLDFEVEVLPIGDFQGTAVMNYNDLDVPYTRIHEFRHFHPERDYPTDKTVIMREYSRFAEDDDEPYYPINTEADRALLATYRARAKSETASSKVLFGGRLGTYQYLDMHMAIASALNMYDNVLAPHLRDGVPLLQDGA
Mtb betalactam – beta-lactam sensitization of Mtb H37Rv | M. tuberculosis H37Rv growth with meropenem, percent inhibition | inhibition, % at 25 µM | 0.27% of 330,000 active | AID 434955; call rule not given here;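 note: growth measured after seven days incubation then overnight dye step; 0% = bacteria only wells and 100% = bacteria with antibiotic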
Mtb FBA inh – inhibits M. tuberculosis FBA enzyme | inhibition, % at 1 µM | AID 588726 | purified M. tuberculosis FBA, fluorescence read-out | 2.3% of 360,000 active; in the data active = inhibition above about 27%;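 note: 0% = vehicle and 100% = reference inhibitor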
GDH-TPI counter – GDH-TPI coupled enzyme inhibition counter-screen | AID 588335 | 1.2% of 360,000 active | inhibition, % at 4.8 µM | GDH-TPI coupled enzyme counterscreen, NADH absorbance; in the data active = inhibition above about 30%;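 note: 0% = DMSO wells and 100% = wells lacking the enzyme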
RecA splice inh – blocks M. tuberculosis RecA intein splicing. cell-free RecA intein splicing, fluorescence. AID 2221. 0.75% of 290,000 active. inhibition, % (no concentration beside the values). P9WHJ3; in the data active = inhibition above about 30%;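 note: 0% = vehicle wells and 100% = reference inhibitor control wells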
Rv3671c inh – Rv3671c (M. tuberculosis) protease inhibition; inhibition, % at 5.96 µM; 0.048% of 320,000 active; AID 2606; in the data active = inhibition above about 38%;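 note: extracellular domain of Rv3671c used as enzyme; 0% = enzyme with DMSO and 100% = no enzyme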
* hit, by the source's call. In the library only some 4% were active in any assay of this set; here they are far more common.

Screening CCN(CC)C(=O)c1cccc(-c2csc(C(C)(O)c3ccncc3)n2)c1 (stereo not drawn) returned Mtb FBA inh 1 and GDH-TPI counter -5.
Cc1ccc(/C=N/Nc2ccc(C(=O)O)cc2)s1 was read as UGM FP inh 2, Mtb betalactam 0, Mtb FBA inh -2, GDH-TPI counter 48*, RecA splice inh -5 and Rv3671c inh -4.
For O=[N+]([O-])c1ccc(N2CCSCC2)cc1 the results were UGM FP inh 0, Mtb betalactam 1, Mtb FBA inh -12, GDH-TPI counter 71*, RecA splice inh 3 and Rv3671c inh -1.
COc1ccc(/C=C/C(=O)NNC(=O)C(C)Oc2ccccc2F)cc1OC (stereo not drawn) was read as UGM FP inh -4, Mtb betalactam -10, Mtb FBA inh 8, GDH-TPI counter 26 and Rv3671c inh 0.
O=C(Cc1ccc(NC(=O)C2CCN(C(=O)C3CC3)CC2)cc1)Nc1ccc(C(=O)N2CCOCC2)cc1 was read as Mtb FBA inh 3 and GDH-TPI counter 3.
`COc1ccc(CC(=O)NCc2ccccc2)cc1` gave UGM FP inh -1, Mtb betalactam 4, Mtb FBA inh -1, GDH-TPI counter -6, RecA splice inh 1 and Rv3671c inh 0.
`O=C(CCn1cnc2ccccc21)N/N=C/C=C/c1ccccc1` gave UGM FP inh 1, Mtb betalactam -4, Mtb FBA inh 2, GDH-TPI counter 21, RecA splice inh 3 and Rv3671c inh -2.
Screening CCc1cc(=O)oc2cc(OC(C)=O)cc(OC(C)=O)c12 returned UGM FP inh 2, Mtb betalactam -10, Mtb FBA inh active, GDH-TPI counter 23, RecA splice inh -44 and Rv3671c inh 3.
CC(=O)Nc1ccc(S(=O)(=O)N2CCC(C(=O)NCCC(=O)NCc3ccccc3)CC2)cc1 was read as UGM FP inh 1, Mtb betalactam -4, Mtb FBA inh -1, GDH-TPI counter 3, RecA splice inh -1 and Rv3671c inh 6.
COCCCn1c(C(=O)Nc2ccc3c(c2)OCO3)cc2c(=O)n3cccc(C)c3nc21 was read as Mtb FBA inh 2 and GDH-TPI counter 12.
Screening Cc1c(OCC(=O)NCc2ccccn2)ccc2c3c(c(=O)oc12)CCCC3 returned UGM FP inh 1, Mtb betalactam 99, Mtb FBA inh 2, GDH-TPI counter 7, RecA splice inh -3 and Rv3671c inh 8.
Screening COc1ccc(Cl)cc1-c1nc(SCC(=O)NC2CC2)n[nH]1 returned UGM FP inh 0, Mtb betalactam 6, Mtb FBA inh -1, GDH-TPI counter -11, RecA splice inh 1 and Rv3671c inh -6.
For CC12CCC(=O)N1C(C(=O)Nc1cc(C(F)(F)F)ccc1N1CCOCC1)CS2 (stereo not drawn) the results were UGM FP inh 2, Mtb betalactam -2, Mtb FBA inh 0, GDH-TPI counter -12, RecA splice inh -1 and Rv3671c inh -4.
Screening O=C(CSc1nnc2ccc(-c3ccccn3)nn12)Nc1ccccc1F returned UGM FP inh -3, Mtb betalactam 2, Mtb FBA inh 0, GDH-TPI counter -5, RecA splice inh -28 and Rv3671c inh -4.
CC1(C)CC(CCNC(=O)CCl)(c2ccccc2)CCO1 (stereo not drawn) was read as UGM FP inh -2, Mtb FBA inh -2, GDH-TPI counter 8, RecA splice inh 32* and Rv3671c inh 8.
O=C(N/N=C/c1ccc([N+](=O)[O-])cc1)c1cccc(N2CCCC2=O)c1 was read as UGM FP inh 0, Mtb betalactam -3, Mtb FBA inh -3, GDH-TPI counter 40*, RecA splice inh -1 and Rv3671c inh 3.
`Cc1cc(=O)[nH]c(N/N=C/c2ccccc2Cl)n1` gave UGM FP inh 0, Mtb betalactam 3, Mtb FBA inh 4, GDH-TPI counter 15, RecA splice inh -1 and Rv3671c inh 3.
`CC(=O)Nc1ccc(NC(=O)N2CCOCC2)cc1` gave Mtb FBA inh 1 and GDH-TPI counter 14.
Screening COc1ccc(-c2c(-c3cc(OC)cc(OC)c3)n(C)c3ccc(-c4cnc(OC)nc4)cc23)cc1 returned UGM FP inh -2, Mtb betalactam 3, Mtb FBA inh 8, GDH-TPI counter 13 and Rv3671c inh 3.
CCc1cc(C(=O)Cc2nc3ccccc3[nH]2)c(O)cc1O was read as UGM FP inh 2, Mtb betalactam -11, Mtb FBA inh 10, GDH-TPI counter 39*, RecA splice inh -1 and Rv3671c inh 12.
Screening COC(=O)C1(C)NC(c2cccc(C)c2)C2C(=O)N(c3ccccc3)C(=O)C21 (stereo not drawn) returned Mtb FBA inh -2 and GDH-TPI counter 0.
Cc1cc(=O)[nH]c(N/N=C/c2ccc(N(C)C)cc2)n1 was read as UGM FP inh 4, Mtb betalactam -3, Mtb FBA inh 14, GDH-TPI counter 35*, RecA splice inh -8 and Rv3671c inh 3.
For Cc1ccc(S(=O)(=O)Nc2ccccc2C(=O)Nc2nc(-c3ccc(F)cc3)cs2)cc1 the results were Mtb betalactam -7, Mtb FBA inh 35*, GDH-TPI counter 12, RecA splice inh 7 and Rv3671c inh -59.
`O=C1C=C(O)c2cccc3cccc1c23` gave UGM FP inh 1, Mtb betalactam 6, Mtb FBA inh -2, GDH-TPI counter 31*, RecA splice inh -5 and Rv3671c inh -6.
Screening O=C(NCCCN1CCCC1=O)c1cc(-c2ccc3c(c2)OCO3)nc2ccccc12 returned UGM FP inh -2, Mtb betalactam 0, Mtb FBA inh 6, GDH-TPI counter 34*, RecA splice inh 1 and Rv3671c inh -9.
For COc1cc(OC)c2c(C)c(Cl)c(=O)oc2c1 the results were UGM FP inh 2, Mtb betalactam 12, Mtb FBA inh 124*, GDH-TPI counter 16, RecA splice inh -1 and Rv3671c inh 1.
`COc1cccc2c1OCC(C(=O)Nc1nccs1)=C2` gave UGM FP inh 5, Mtb betalactam 14, Mtb FBA inh -6, GDH-TPI counter 10, RecA splice inh -2 and Rv3671c inh -40.
For NC(=O)Oc1cccc(OC(N)=O)c1 the results were UGM FP inh -4, Mtb betalactam -1, Mtb FBA inh 1, GDH-TPI counter -10, RecA splice inh -2 and Rv3671c inh 6.
CC1(C)CC(N2CCN(Cc3ccccc3)CC2)=CC(=[N+]2CCCCC2)C1 was read as UGM FP inh -3, Mtb betalactam -13, Mtb FBA inh 0, GDH-TPI counter 64*, RecA splice inh 0 and Rv3671c inh -1.
`O=C(CSCc1cc(=O)n2nc(C3CC3)sc2n1)Nc1ccc(F)cc1` gave UGM FP inh 3, Mtb betalactam -4, Mtb FBA inh -2, GDH-TPI counter 5, RecA splice inh -1 and Rv3671c inh -2.
